We go through 25 compounds from PubChem BioAssay AID2156 (Johns Hopkins Ion Channel Center, 2009).

Hit rate of the full screen: of about 310,000 compounds, about 3,400 (1.1%) were called active. Only a selection was taken, and actives are over-represented in it overall. Unmarked numbers belong to inactive results.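 The calls were made as follows: active = fluorescence ratio B-score at most minus 3 library SDs, with starting brightness B-score within 2 library SDs (cut at about -5.5 in these data); inactive = the rest, inconclusive results apart.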

The target in this assay is Potassium voltage-gated channel subfamily KQT member 2 (Rattus norvegicus) (UniProt O88943). Description: KCNQ2 channel blockers in CHO-K1 cells – cell-based, FluxOR thallium flux, B-score, primary screen (AID 2156). Conditions: 20 min, at 10 µM; active compounds read low.
Sequence of Potassium voltage-gated channel subfamily KQT member 2 (Rattus norvegicus) (O88943 whole entry, looked up): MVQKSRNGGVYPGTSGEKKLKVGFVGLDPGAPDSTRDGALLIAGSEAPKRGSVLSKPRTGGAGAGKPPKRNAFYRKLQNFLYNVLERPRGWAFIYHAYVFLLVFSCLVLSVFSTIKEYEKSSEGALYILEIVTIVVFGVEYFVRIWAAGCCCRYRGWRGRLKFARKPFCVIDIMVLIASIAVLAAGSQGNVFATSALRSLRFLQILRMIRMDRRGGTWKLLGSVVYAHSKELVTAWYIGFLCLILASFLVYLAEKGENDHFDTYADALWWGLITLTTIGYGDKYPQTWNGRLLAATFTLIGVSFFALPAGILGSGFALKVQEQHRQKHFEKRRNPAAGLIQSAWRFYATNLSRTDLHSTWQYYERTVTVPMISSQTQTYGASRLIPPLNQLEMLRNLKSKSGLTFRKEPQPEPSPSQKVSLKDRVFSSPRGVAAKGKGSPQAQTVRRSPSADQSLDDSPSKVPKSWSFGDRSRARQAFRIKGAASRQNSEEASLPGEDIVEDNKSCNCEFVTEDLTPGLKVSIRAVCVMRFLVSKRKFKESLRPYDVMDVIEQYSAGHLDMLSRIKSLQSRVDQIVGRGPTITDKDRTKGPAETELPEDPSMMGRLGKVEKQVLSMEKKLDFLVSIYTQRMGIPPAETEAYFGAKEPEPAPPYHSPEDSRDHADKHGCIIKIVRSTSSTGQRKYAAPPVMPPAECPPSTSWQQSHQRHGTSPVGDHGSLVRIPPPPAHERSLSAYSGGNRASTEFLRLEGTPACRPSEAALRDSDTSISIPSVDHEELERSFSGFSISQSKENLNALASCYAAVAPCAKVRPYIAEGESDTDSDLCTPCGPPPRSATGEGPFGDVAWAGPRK
On to `CN(C)CC1Oc2ccccc2OC1(O)c1ccccc1` (stereo not given), for which the B-score was -8.59 (active).

Consider `COc1ccc2c(c1)[C@]13CCCCC1C(C2)N(C)CC3` (stereo not given in full), for which the B-score entry was “inactive”.

`COc1ccc(CN2CCN(c3ccccc3F)CC2)c(OC)c1`: the B-score is -0.09.

With `COc1ccccc1OC(=O)c1ccc(C)c(S(=O)(=O)N2CCOCC2)c1`, the B-score entry was “inactive”.

As for `O=C1CC(=O)N(Cc2ccccc2)C(=O)N1CCCCCCN1C(=O)CC(=O)N(Cc2ccccc2)C1=O`, the B-score result is “inactive”.

As for `CC(C)(C)c1ccc(CN2C(=O)CN=C(c3ccccc3)c3ccccc32)cc1`, the B-score is -6.95 (active).

`CC(c1ccccc1)(c1ccccc1)c1ccncc1`: the B-score was -6.57 (active).

With `COc1ccc(C2N3CC(C)(C)CN23)cc1` (stereo not given), the B-score result was “inactive”.

On to `COc1ccccc1CN1CCN(C(=O)Cc2ccccc2)CC1`, for which the B-score is -0.38.

Consider `CCCCCn1c(=O)c(C(=O)NCc2ccccc2)c(O)c2ccccc21`, for which the B-score was -3.71.

Turning to `O=C(c1cc2nc(-c3ccccc3)cc(-c3ccccc3)n2n1)N1CCC2(CC1)OCCO2`, the B-score is -2.41.

In the case of `O=C(c1ccccc1[N+](=O)[O-])N1CCC2(CC1)OCCO2`, the B-score result was “inactive”.

`CCOC(=O)c1c(-c2ccccc2)oc2ccc(OC(=O)N(C)C)cc12`: the B-score is -4.87.

As to `O=C(O)C1CSC(c2cccnc2)N1` (stereo not given), the B-score is -1.95.

For `C=CC12CN(C)[C@@H]3C4CO[C@H](C[C@H]41)[C@]1(C(=O)Nc4ccccc41)[C@@H]32` (stereo not given in full), the B-score entry is “inactive”.

As for `O=C(NC(c1ccc(Cl)cc1)P(=O)(Oc1ccccc1)Oc1ccccc1)OCc1ccccc1` (stereo not given), the B-score is -9.52 (active).

For `C/C(=N/O)c1ccc2ccc3ccccc3c2c1`, the B-score is -0.17.

Turning to `Cc1ccc(Cn2c(C)c3cnn(CC(=O)N4CCC5(CC4)OCCO5)c(=O)c3c2C)cc1`, the B-score entry is “inactive”.

As to `CC[C@H]1CC2CN3CCc4c([nH]c5ccccc45)C(C(=O)OC)(C2)C13` (stereo not given in full), the B-score was -0.03.

For `O=c1[nH]c(O)c(C=Nc2cc(F)cc(F)c2)c(=O)[nH]1`, the B-score entry was “inactive”.

In the case of `Cc1nc2ccccn2c1P(=S)(N1CCCCC1)N1CCCCC1`, the B-score is -5.55 (active).

Consider `O=C(CCN1CCCCC1)NCC(=O)Nc1ccc(Br)cc1C(=O)c1ccccc1`, for which the B-score was -0.1.

`CCCCCCCCCCCCn1ccc(=N)cc1`: the B-score is -3.45.

With `Cc1nn(-c2ccccc2)c(C)c1NC(=O)COC(=O)Cc1ccccc1`, the B-score result is “inactive”.

Turning to `COc1ccccc1C1=NCc2nnc(CSC)n2-c2ccc(Cl)cc21`, the B-score result is “inactive”.
